TDP43 rescue – rescues yeast growth from TDP-43 toxicity; TDP-43 expressing yeast growth rescue, BacTiter-Glo, 24 h; Potency, µM (highest dose often 46.1 µM), inactives show top-dose growth rescue (activation), actives largely listed as activators; hit rate 1.8% among 410,000; AID 652104; also: % of control where 0% means no effect; nearly all actives have a fitted effect of over 50% in size
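In this qHTS, compounds that restore growth of yeast expressing TDP-43 appear as activators. Cells (OD600=0.02, galactose medium, raffinose-pregrown) are incubated with compound 24 hr at 30 deg C and growth is quantified by BacTiter-Glo.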
PTAP TSG101 blk – blocks PTAP/TSG101 interaction to inhibit HIV-1 budding. Q99816. Fluorescence polarization, FITC-PTAP peptide / Tsg101 binding. Potency, µM (titrated, usually from 115 µM), for the others: top-dose activity change, negative = inhibition, most hits filed as inhibitors. 340,000 tested, under 10 active. AID 493005; active = well fitted inhibition curve with a large enough effect in the main read-out, with a control signal flat, not every such curve was filed as active; inconclusive = small, poorly fitted or top-dose-only effect, or effect the other way, or a change in a side signal; inactive = no such curve, though single readings can be large or run the other way; also: % of control where 0% means no effect
Target sequence (Q99816 whole entry, looked up): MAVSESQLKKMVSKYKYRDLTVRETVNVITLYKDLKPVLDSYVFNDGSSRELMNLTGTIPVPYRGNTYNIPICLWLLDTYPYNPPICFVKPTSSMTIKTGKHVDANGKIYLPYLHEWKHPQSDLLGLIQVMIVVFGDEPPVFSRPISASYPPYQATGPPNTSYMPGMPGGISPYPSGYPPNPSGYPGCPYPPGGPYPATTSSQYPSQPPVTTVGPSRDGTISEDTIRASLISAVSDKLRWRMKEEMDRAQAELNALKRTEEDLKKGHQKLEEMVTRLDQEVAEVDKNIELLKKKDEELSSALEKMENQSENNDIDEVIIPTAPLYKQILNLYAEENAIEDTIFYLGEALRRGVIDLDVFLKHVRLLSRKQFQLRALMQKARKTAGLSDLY
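Fluorescence anisotropy tracks displacement of a FITC-tagged PTAP peptide (50 nM) from the Tsg101 binding domain (10 uM), following a 20 min room-temperature incubation at pH 7.5.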
Abeta yeast res – A-beta toxicity reversal in yeast. hit rate 0.063% among 410,000. yeast expressing A-beta42, growth rescue, OD600, 48 h; response scale: 0% DMSO, 100% iron-clioquinol control. Potency, µM (top dose mostly 46.1 µM), actives largely listed as activators. AID 1347071; also: nearly all actives have a fitted effect of over 55% in size
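Growth rescue measured by 600 nm absorbance after 48 h yeast culture at 30 C with compound. Values normalized between DMSO and an equimolar ferric chloride plus clioquinol control.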
FUS suppressor – suppressors of FUS proteinopathy in yeast; hit rate 0.24% among 390,000; S. cerevisiae FUS-expressing, growth rescue, OD600, 24 h; AID 1347120; Potency, µM (top dose mostly 76.6 µM), actives largely listed as activators;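 also: plate controls were DMSO vehicle for no effect and reference control for full effect; nearly all actives have a fitted effect of over 55% in size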
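Yeast expressing FUS under galactose induction, OD 0.005 in 2% galactose medium; compounds in a dilution series, 24 h at 30C. Growth rescue by absorbance at 600 nm; CP55940 positive control, DMSO negative.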
aSyn yeast inh – alpha-synuclein toxicity inhibition in yeast; Yeast expressing alpha-synuclein, growth rescue, BacTiter-Glo, 24 h; Potency, µM (highest dose often 46.1 µM), without a hit: at the top dose growth rescue (activation), hits mostly activators; hit rate 0.14% among 370,000; also: % of control where 0% means no effect; nearly all actives have a fitted effect of over 65% in size
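Readout is rescue of growth in alpha-synuclein-expressing yeast, so inhibitors of toxicity appear as activators. Growth after 24 hr at 30 deg C in galactose medium is quantified by luminescence.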
Numbers without * were called inactive; i = inactive; u = inconclusive; x = no result shown. Most compounds without a hit are left out; they make up all but 2.1% or so of the library. Unless noted, calls follow the shape of the dose curve; as a rule, active = well fitted curve in the direction sought with a large enough effect; inconclusive = small, poorly fitted or top-dose-only effect, or another doubt; inactive = no such curve, though single readings can be large; an effect the other way counts as inactive or inconclusive. Potency is read from the fitted curve at half-maximal effect.

SMILES	TDP43 rescue	PTAP TSG101 blk	Abeta yeast res	FUS suppressor	aSyn yeast inh
COc1ccc(NC(=O)C2CC(c3ccccc3Cl)=NO2)cc1 (centres undefined)	11.2µM*	-2.5%	i	i	11.6%
COC(=O)[C@]12CCCCC=C1N(CCc1ccc(OC)c(OC)c1)C(=O)[C@H](CC(=O)NCc1cccc(C(F)(F)F)c1)C2	1.2%	x	i	4.47µM*	3.0%
Cc1cc(C)cc(C(=O)OCCN(C)C2CN(Cc3cn(Cc4cccc(F)c4)nn3)S(=O)(=O)C2)c1 (centres undefined)	x	x	x	i	x
CCOC(=O)/C=C/C(=O)OCC(=O)Nc1ccc(OC)c(Cl)c1	35.5µM*	-1.8%	i	i	2.6%
Oc1ccc(-c2csc(Nc3ccccn3)n2)c(O)c1	20µM*	-13.4%	i	i	-6.2%
Cc1cc(C)c(NC(=O)COC(=O)C2CCC2)c(Cl)c1	17.4%	-0.8%	i	i	-6.0%
O=c1cnn([C@@H]2O[C@H](CO)[C@@H](O)[C@H]2O)c(=O)[nH]1	12.9%	-1.0%	u	i	5.62µM*
CCc1noc(C)c1C(=O)Nc1nc(-c2cccs2)cs1	12.6µM*	1.6%	i	i	-10.4%
O=C(COC(=O)c1cccc(Cl)c1Cl)NCc1cccs1	12.6µM*	-7.6%	i	i	-0.3%
C#CCN1CCc2onc(-c3ccc(Br)cc3)c2C1=O	35.5µM*	x	i	i	-2.4%
Cc1ccc(OCC(=O)NC(=S)Nc2ccccn2)c(Br)c1	-5.3%	1.8%	i	i	-9.3%
CC1(C)N=C(SCC(=O)Nc2ccc(Cl)cc2Cl)C(c2ccccc2)=N1	23.2%	-5.9%	i	i	-12.9%
CC(=NNC(=S)N1CC2CCC(CC2)C1)c1cnccn1	u	-5.7%	i	x	-81.0%
Oc1ccc(Cl)cc1N=Nc1ccccc1	-2.3%	0.5%	i	i	7.1%
CCN(CC)S(=O)(=O)c1ccc(Cl)c(NC(=O)COC(=O)C2CCCCC2)c1	12.5%	4.6%	11.2µM*	i	15.8%
S=C(NCCSCc1c(Cl)cccc1Cl)Nc1ccccc1	10µM*	-3.6%	i	i	4.5%
CC(=O)c1cc(-c2cc3ccccc3o2)c(=O)n2c1CCC2	x	x	x	i	x
Cc1ccccc1Cn1cc(COC(=O)N(C)Cc2ccccc2)nn1	x	x	x	i	x
O=C(C1COc2ccccc2O1)N1CCN(c2nc3ccc(F)cc3s2)CC1 (centres undefined)	20µM*	x	u	u	x
COc1ccc(N(C(=O)c2ccccc2)S(=O)(=O)c2ccc3c(c2)n(C)c(=O)n3C)cc1	12.7%	x	i	i	x
CCOC(=O)C(=CNc1ccc(Cl)cn1)C(=O)OCC	11.2µM*	1.2%	i	i	1.8%
N/C(=N\OC(=O)CCCc1ccccc1)c1ccc([N+](=O)[O-])cc1	22.4µM*	-0.4%	i	x	-5.7%
O=C(CCl)Nc1cn(-c2ccccc2)nc1-c1ccc(F)cc1	8.91µM*	-1.9%	i	i	4.2%
CCOC(=O)c1nc2sc3c(c2c(=O)[nH]1)CCCC3	-3.0%	-0.5%	i	x	-0.6%
COC(=O)CS(=O)(=O)c1nnc([C@H](Cc2ccccc2)NC(=O)OC(C)(C)C)o1	35.5µM*	-0.7%	i	x	-21.3%
SMILES	TDP43 rescue	PTAP TSG101 blk	Abeta yeast res	FUS suppressor	aSyn yeast inh
Cc1nc(CN2C(=O)C3(CCC3)ON=C2c2cccc(Cl)c2)cs1	6.6%	x	i	i	7.7%
CN(c1ccccc1)c1ncnc2c1cnn2C	-2.5%	x	i	i	x
COc1ccc(-c2cc(C(=O)O)sc2C)cc1	22.4µM*	-3.3%	i	i	1.6%
CCOC(=O)N1CCc2c(sc3c2C(=O)NC(c2ccc(N(C)C)cc2)N3)C1 (centres undefined)	14.3%	x	i	i	x
N#Cc1ccccc1S(=O)(=O)N1CCN(C(=O)CN(Cc2ccco2)Cc2cccs2)CC1	-1.5%	x	i	i	-4.7%
COC(=O)c1ccccc1NC(=O)CCc1ccccc1	10µM*	-2.1%	i	i	-3.2%
COCCNc1oc(COc2cccc(C)c2)nc1C#N	1.1%	-1.7%	i	i	-4.1%
CC1=C(C(=O)OCc2ccccc2)C(c2ccccc2Cl)NC(=O)N1CCCCCC(=O)O (centres undefined)	35.5µM*	-1.8%	i	i	-3.3%
Cc1[nH]c2c(Br)cccc2c1[C@H]1[C@@H](CC#N)C1(C)C	22.4µM*	-4.8%	i	i	-20.6%
COc1cc(C(O)c2nc(-c3cccc(C#N)c3)cs2)ccc1F (centres undefined)	10µM*	x	i	i	u
O=c1c2ccccc2nnn1Cc1cccc2ccccc12	12.6µM*	-2.9%	u	i	-1.1%
CCc1nc2c(OCc3ccc(OC(F)F)cc3)cccn2c1N(C)C(=O)c1ccc(OC)cc1	19.5%	x	u	i	-1.6%
O=C(c1cc2c(Cl)nc3ccccc3c2s1)N1CCCCC1	35.5µM*	x	i	i	x
Cc1ccccc1N(C)C(=O)Cn1nnc(-c2ccccc2F)n1	x	x	x	i	x
O=C(Nc1ccccc1N1CCN(C(=O)c2ccc(Cl)cc2)CC1)c1ccc2c(c1)OCO2	6.31µM*	0.6%	i	u	x
CCCCCn1c(CCCNC(=O)c2cccc(C)c2)nc2ccccc21	35.5µM*	x	i	u	x
Cc1cc(-c2ccco2)c(C#N)c2nc3ccccc3n12	3.98µM*	u	i	i	0.562µM*
CC(=O)c1ccc(N2CCN(C(=O)c3cc4c(s3)-c3ccccc3OC4)CC2)cc1	-7.7%	x	i	i	-0.2%
c1ccc(-c2nn3c(C4CCCCC4)nnc3s2)cc1	20µM*	-1.8%	i	i	3.5%
CCC(=O)N1c2ccccc2CC1C(=O)NCCN1CCN(c2cc(Cl)ccc2C)CC1 (centres undefined)	8.8%	x	i	i	x
CN1CCN(C2(CNC(=O)c3ccc([N+](=O)[O-])cc3)CCCCC2)CC1	-2.0%	x	i	i	x
C/C(=N/Nc1ncc(Br)cn1)c1ccc(Br)cc1	28.2µM*	-1.7%	i	i	7.3%
CC(=O)N1CCC2(CC1)OC(=O)C(C)=C2C(=O)Nc1cccc(Cl)c1C	1.7%	x	i	i	x
Cc1ccc2c(c1)N(C(=O)CCC(=O)Nc1ccc(F)cc1F)CC(C)O2 (centres undefined)	14.2%	x	i	i	x
Cn1cc(C(=O)O)c(=O)c2cc(S(=O)(=O)N3CCOCC3)ccc21	0.0%	x	i	i	x

Screening results deposited in PubChem by National Center for Advancing Translational Sciences (NCATS).
